The campaign covered roughly 1,000 compounds. About 410 (41%) were called active. So high a share suggests a set chosen from earlier hits. The list is a sample of the results. Values without a mark were called inactive.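 How the source made its calls: active means fitted half-maximal inhibitory concentration no more than tenfold above the top dose tested; inconclusive means flat fit with 30 to 70% activity, or poor fit; inactive means half-maximal concentration beyond tenfold above the top dose.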 Some results are limits rather than exact numbers.

This assay is described as follows: YIC intramolecular FRET probe signal interference, dose response, counter-screen for RanGTP-importin-beta inhibitor project, biochemical, fluorescence FRET (AID 435026). To be noted: Purified YIC probe, intramolecular FRET ratio YFP/CFP.
`N#Cc1c(N)n(CCOC(=O)c2ccc(Cl)cc2)c2nc3ccccc3nc12`: the IC50 is 3.73 µM (active).
As for `CC1(C)CC(=O)NC=C(c2ccccc2)C1`, the figure is more than 50 µM; as for `CCN(CC(=O)Nc1cccc(S(=O)(=O)N2CCCCC2)c1)Cc1ccccc1`, more than 50 µM; as for `COc1cccc(C(=O)c2cc3ccc(O)cc3oc2=O)c1`, 28.1 µM (active).
The figure for `CC(=O)c1ccc(-c2ccc(Cn3c(C)nc4cc(N)c(C)nc43)cc2)cc1` is more than 50 µM; for `CCCNS(=O)(=O)c1ccc2c(c1)CCCN2C(C)=O` it is more than 50 µM; for `Cc1ccc(-n2c(=O)c(C#N)cc3c(=O)n4ccccc4nc32)cc1C` it is 1.78 µM (active).
With `CCC(=O)Nc1c(S(=O)(=O)c2ccccc2)c2nc3ccccc3nc2n1Cc1ccccc1`, the IC50 was 17.3 µM (active).
As for `CCOc1ccc(N=Cc2c(O)n(-c3cccc(C)n3)c(=O)c3ccccc23)cc1`, the IC50 is 34.7 µM (active).
As for `OCCNCc1cccc(OCc2ccccc2Cl)c1`, the IC50 was more than 50 µM.
The figure for `CC(=O)c1cc(C#N)c(N2CC(C)OC(C)C2)nc1C` (configuration not stated) is more than 50 µM.
With `CN1CCN(c2cc(=O)n(-c3ccc(Cl)cc3)c(=O)[nH]2)CC1`, the IC50 is more than 50 µM.
For the compound `Oc1c(CN2CCN(c3ccc(F)cc3)CC2)cc(Cl)c2cccnc12`, the IC50 is more than 50 µM.
As for `N#C/C(=C\c1ccc(N2CCOCC2)o1)C(=O)N1CCOCC1`, the figure is 5.73 µM (active); as for `C/C(=N\N)c1c(-c2ccccc2)c2cc(Br)ccc2[nH]c1=O`, more than 50 µM.
Consider `CCn1c2ccccc2c2cc(NC(=O)CNC)ccc21`, for which the IC50 was more than 50 µM.
With `COc1ccc(C(=O)Cc2cnn(-c3ccccc3)c2)c(O)c1`, the IC50 was more than 50 µM.
`CCOC(=O)c1oc2c(CN3CCN(CCO)CC3)c(O)c(CC)cc2c(=O)c1-c1nc2ccccc2s1`: the IC50 was 29.2 µM (active).
The figure for `Cc1ccc(NC(=S)NCCN2CCOCC2)cc1` is more than 50 µM; for `CCCC(C)c1nnc(NC(=O)C2CC(=O)N(c3ccc(OCC)cc3)C2)s1` (configuration not stated) it is more than 50 µM; for `COc1ccc(CCn2c(=N)c(C(=O)NCc3ccco3)cc3c(=O)n4cccc(C)c4nc32)cc1` it is 50.2 µM (active).
As for `COc1ccc(C(=O)C[n+]2ccc(N)c(C)c2C)cc1`, the figure is more than 50 µM; as for `CC(OC(=O)CNC(=O)c1cccc(F)c1)C(=O)NC1CCCCC1C` (configuration not stated), more than 50 µM.
Take `CCN1C(=O)/C(=C2/Sc3ccccc3N2CCCS(=O)(=O)O)SC1=S`: the IC50 was 15 µM (active).
The figure for `Cc1nc2ccccc2c2oc(C(=O)NCCCN3CCC(C)CC3)cc12` is more than 50 µM.
`Cc1ccc(N2CCN(c3ccc(C)cc3)C2c2ccccn2)cc1`: the IC50 is more than 50 µM.
As to `N#C/C(=C/c1ccc(N2CCOCC2)o1)C(=O)N1CCOCC1`, the IC50 was 5.08 µM (active).
The figure for `N#C/C(=C/c1ccc(N2CCCCC2)o1)C(=O)NCCc1c[nH]c2ccccc12` is 0.753 µM (active).
The figure for `CCOC(=O)c1c(C)oc2cc(Br)c(OCC(N)=O)cc12` is more than 50 µM; for `CCN1CCc2nc(NC(=O)c3cc(F)c(F)cc3Cl)sc2C1` it is more than 50 µM.
Regarding `COc1ccc(-n2cnc3cc(NCc4ccco4)ccc32)cc1`, the IC50 was more than 50 µM.
As for `O=C(Nc1ccccc1-c1ccccc1)c1cccs1`, the IC50 is more than 50 µM.
As for `CCCOc1ccc(Cn2ccnc2)cc1[N+](=O)[O-]`, the IC50 is more than 50 µM.
In the case of `CN(C)CCCn1c(N)c(C#N)c2nc(C#N)c(C#N)nc21`, the IC50 was 25 µM (active).
As for `COc1cc(SC)ccc1C(=O)Nc1nc(C)cs1`, the figure is more than 50 µM.
The figure for `Cc1cc(O)ccc1NC1=CC(=O)CC(C)(C)C1` is more than 50 µM.
For the compound `CC(C)C1C2=C(CC(C)(C)CC2=O)ON1c1ccccc1` (configuration not stated), the IC50 is more than 50 µM.
As to `CC1CN(c2cc(=O)n(-c3cccc(Br)c3)c(=O)[nH]2)CC(C)O1` (configuration not stated), the IC50 was more than 50 µM.
On to `CCN(CCO)C(=S)Nc1cc(C(=O)OC)ccc1C(=O)OC`, for which the IC50 was more than 50 µM.
The figure for `CNC(=O)c1cc2c(ccc3ccccc32)oc1=N` is 7.06 µM (active); for `CC(=O)N1CCc2c(sc(NC(=O)CCS(=O)(=O)c3ccc(C)cc3)c2C(N)=O)C1` it is 38 µM (active); for `COC(=O)c1ccc2c(C(C)(C)O)c(C(C)(C)O)[nH]c2c1` it is more than 50 µM.
As for `CCN(CC)c1nc(-c2ccccc2)cc(C(F)(F)F)c1C#N`, the figure is 9.38 µM (active); as for `COC(=O)c1cc2c(ccn2C)n1C`, more than 50 µM; as for `O=C(NNc1c2ccccc2nc2ccccc12)c1cc2ccccc2cc1O`, more than 50 µM.
As to `O=c1cc(CN2CCN(S(=O)(=O)/C=C/c3ccccc3)CC2)c2ccc(O)cc2o1`, the IC50 was 44.1 µM (active).
The figure for `CC1CC(=O)N(CC(=O)Nc2cccc(Cl)c2)c2ccccc2S1(=O)=O` (configuration not stated) is more than 50 µM.

(Values after PubChem BioAssay AID435026 (Broad Institute, 2010).)
